{
  "source": "PubChem BioAssay AID463173",
  "about": "(ICCB-Longwood Screening Facility, Harvard Medical School, 2010)",
  "note": "Among all 52,000 compounds or so, about 4,300 (8.3%) were called active. What follows is part of a selection rich in actives, with near analogues and random picks from the rest. Unmarked numbers belong to inactive results. No stated cut-off is given here; in the data, active means survival mostly below about 52% (no sharp cut-off); inactive means mostly above about 56%.",
  "data": [
    {"tested_on": "DeltatarO mutant", "assay": "growth inhibition of S. aureus wild type versus tarO mutant, primary screen, teichoic acid synthesis inhibitors, RN4220, OD600 (AID 463173)", "settings": "OD600, 18 h, hits give low values, screened at 18.75 µg/mL (by protocol)", "values": [
      {"compound": "CCCCOC(=O)/C(C#N)=C/c1ccc(-c2ccc(Br)cc2)o1", "survival": "68%"},
      {"compound": "CNC(=O)COc1ccc(NC(=O)c2ccc(-c3nn(C)c(=O)c4ccccc34)cc2)cc1", "survival": "75%"},
      {"compound": "Cc1cc(C)cc(NC(=O)c2oc3ccc4c(c3c2C)C(=O)CC(C)(C)O4)c1", "survival": "89%"},
      {"compound": "Cc1ccc(NC(=O)CCCn2c(=O)c3cccn3c3ccccc32)cc1C", "survival": "61%"},
      {"compound": "CC(=O)c1ccc(NC(=O)Cn2cnc3nc4c(cc3c2=O)CC(C)CC4)cc1", "note": "(stereo not drawn)", "survival": "60%"},
      {"compound": "CCc1ccc(CNc2nc3nc(C)c(Cc4ccccc4)c(=O)n3[nH]2)cc1", "survival": "80%"},
      {"compound": "COc1ccccc1N1CCN(S(=O)(=O)c2ccc(F)c(C(=O)Nc3ccc(C)c(F)c3)c2)CC1", "survival": "93%"},
      {"compound": "CCOCCCNC(=O)C(Cc1ccccc1)NS(=O)(=O)c1ccc2c(c1)c(=O)n(C)c(=O)n2C", "note": "(stereo not drawn)", "survival": "88%"},
      {"compound": "Cc1cccc(C(=O)N2CCc3cc(CNC(=O)CSc4ccccc4)ccc32)c1", "survival": "77%"},
      {"compound": "CCc1cccc(C)c1NC(=O)COCc1cc(-c2ccc3c(c2)OCO3)on1", "survival": "101%"},
      {"compound": "CCCCc1c(C)nc2c(-c3ccc(OC)cc3)c(C)[nH]n2c1=O", "survival": "7% (active)"},
      {"compound": "Cc1ccc(N2CCN(C(=O)c3nn(C)c4c3CS(=O)(=O)c3ccccc3-4)CC2C)cc1", "note": "(stereo not drawn)", "survival": "56%"},
      {"compound": "C=CCSc1nsc(N)n1", "survival": "75%"},
      {"compound": "CC1CCN(C(=O)Cn2c(=O)n(CCCCCC(=O)NCc3ccccc3Cl)c(=O)c3sccc32)CC1", "survival": "69%"},
      {"compound": "CCOc1ccc(-c2cc(C(=O)Nc3ccc(NC(C)=O)cc3)no2)cc1", "survival": "61%"},
      {"compound": "COc1ccc(C2NC(=O)NC(C)=C2C(=O)Nc2ccccc2)cc1OC", "note": "(stereo not drawn)", "survival": "116%"},
      {"compound": "Cc1c(Cl)cccc1NC(=O)c1cc(-c2cccs2)on1", "survival": "66%"},
      {"compound": "CCOC(=O)c1c(NC(=O)COc2cccc(C(F)(F)F)c2)sc2c1CCCCC2", "survival": "60% (active)"},
      {"compound": "Cc1ccc(CCNC(=O)CSCc2nc(-c3ccc(C)cc3)oc2C)cc1", "survival": "26% (active)"},
      {"compound": "Cc1nc2nc(CNC(=O)c3cccc(F)c3)nn2c(C)c1CCC(=O)Nc1cccc(Cl)c1", "survival": "110%"},
      {"compound": "Cc1ccc(-n2ncc3c(NCCC4=CCCCC4)ncnc32)cc1C", "survival": "119%"},
      {"compound": "COc1ccc(Br)c2c1-c1nc(NC(=O)c3ccccc3SC)sc1C2", "survival": "105%"},
      {"compound": "Cc1oc2cc3oc(=O)c(CC(=O)N4CCCCC4)c(C)c3cc2c1C", "survival": "73%"},
      {"compound": "Cc1oc2ncn(C)c(=O)c2c1C(=O)Nc1ccc(F)cc1", "survival": "72%"},
      {"compound": "CCOC(=O)c1c(NC(=O)CSc2cn(CCNC(=O)c3ccc(OCC)cc3)c3ccccc23)sc2c1CCC2", "survival": "91%"},
      {"compound": "Cn1c(SCc2ccc(F)cc2)nc2ccc(C(=O)NCc3ccc(Cl)cc3)cc21", "survival": "50%"},
      {"compound": "CCOc1ccc(C(=O)Nc2ccc(Cl)c(-c3nc4cc(C)cc(C)c4o3)c2)cc1", "survival": "66%"},
      {"compound": "Cc1ccc(C(=O)Nc2ccc(C(=O)O)cc2)cc1S(=O)(=O)Nc1ccccc1", "survival": "74%"},
      {"compound": "Cc1ccc(-c2ccc(CCC(=O)O)n2-c2ccc(C(N)=O)cc2)cc1", "survival": "60%"},
      {"compound": "CC(C(=O)O)N1CCCCC1", "note": "(stereo not drawn)", "survival": "79%"},
      {"compound": "CCOc1ccc(C(=O)Nc2c(C)nc(Nc3ccccc3)nc2Nc2ccccc2)cc1OCC", "survival": "49% (active)"},
      {"compound": "Cc1ccc(NC(=O)CCS(=O)(=O)c2cccc3nonc23)cc1Cl", "survival": "71%"},
      {"compound": "CCOc1cc(C)c(C(C)C)cc1S(=O)(=O)n1ccnc1CC", "survival": "-3% (active)"},
      {"compound": "Cc1ccc2oc(-c3ccc(C)c(NC(=O)c4ccc(C(C)(C)C)cc4)c3)nc2c1", "survival": "136%"},
      {"compound": "CC(Nc1ccc(-c2nc(-c3ccncc3)no2)cc1[N+](=O)[O-])c1ccccc1", "note": "(stereo not drawn)", "survival": "42% (active)"},
      {"compound": "COC(=O)c1ccc(Cn2nnc3sc4c(c3c2=O)CCCC4)cc1", "survival": "74%"},
      {"compound": "CCN(C(=O)c1cccn(Cc2cccc(Cl)c2)c1=O)c1ccccc1", "survival": "80%"},
      {"compound": "CCN(CC)c1ccc(C=C2C(=O)c3ccccc3C2=O)c(O)c1", "survival": "74%"},
      {"compound": "CCOC(=O)c1ccc(N2C(=O)c3[nH]nc(-c4ccc(OC)cc4)c3C2c2cccc(O)c2)cc1", "note": "(stereo not drawn)", "survival": "57%"},
      {"compound": "Clc1ccccc1-c1nnc(COc2ccccc2)o1", "survival": "50%"},
      {"compound": "CCOc1ccccc1-c1nc(SCC(=O)c2ccc(OC)c(Br)c2)n[nH]1", "survival": "53%"},
      {"compound": "O=S(=O)(c1ccccc1)c1nc(-c2ccc(F)cc2)oc1NCc1ccccc1", "survival": "67%"},
      {"compound": "O=C(c1cccn1-c1nnc(N2CCCCC2)s1)N1CCN(c2ccccc2)CC1", "survival": "0% (active)"},
      {"compound": "Cc1ccc(C)c(NC(=O)CSc2nc3nccnc3c(=O)n2CCc2c[nH]c3ccccc23)c1", "survival": "37% (active)"},
      {"compound": "COc1ccc(NC(=O)Cn2c(=O)n(-c3ccc(OC)cc3)c(=O)c3ccc(C(=O)NCc4ccc(C)cc4)cc32)cc1", "survival": "77%"},
      {"compound": "COc1ccc2oc(=O)c(C(=O)NCCc3c(C)[nH]c4ccc(Br)cc34)cc2c1", "survival": "45%"},
      {"compound": "CCn1cc2nc(SCc3ccccc3)n(Cc3ccc(C)cc3)c(=O)c2n1", "survival": "93%"},
      {"compound": "COc1ccc(-c2nc3scc(CCNS(=O)(=O)c4ccccc4F)n3n2)cc1", "survival": "90%"},
      {"compound": "O=C(CCC(=O)N1CC2CCCN2c2ccccc21)NCc1ccccc1Cl", "note": "(stereo not drawn)", "survival": "69%"},
      {"compound": "O=C(NCCn1cc(SCc2ccc(C(F)(F)F)cc2)c2ccccc21)c1ccccc1F", "survival": "36% (active)"},
      {"compound": "CCOc1ccc(C(=O)Nc2cccc(-c3nc4cccnc4s3)c2C)cc1OCC", "survival": "90%"},
      {"compound": "Cc1ccccc1NC(=O)CSc1cn(CC(=O)N(C(C)C)C(C)C)c2ccccc12", "survival": "54%"},
      {"compound": "COc1ccc(CCNC(=O)C(=O)NCC(c2cccs2)S(=O)(=O)c2ccc(C)cc2)cc1", "note": "(stereo not drawn)", "survival": "69%"},
      {"compound": "Cn1c(=O)c2cc(C(=O)NCCCN3CCN(c4cccc(Cl)c4)CC3)sc2c2ccccc21", "survival": "48%"},
      {"compound": "CCOc1ccc2nc(Cl)c(C3CC(c4ccc(OC)cc4)=NN3S(C)(=O)=O)cc2c1", "note": "(stereo not drawn)", "survival": "127%"},
      {"compound": "COc1ccc(OC)c(NC(=O)c2cc3c(s2)-c2ccccc2SC3)c1", "survival": "65%"},
      {"compound": "CCOc1cccc(C2c3[nH]c4ccccc4c3CCN2C(=O)CSc2ccccc2)c1", "note": "(stereo not drawn)", "survival": "71%"},
      {"compound": "CCSc1nnc(C2CCCN(CC(=O)Nc3nc(C)cs3)C2)n1C", "note": "(stereo not drawn)", "survival": "91%"}
    ]}
  ]
}
